# Laboratory results taken from PubChem BioAssay.
# Calls of active or inactive are those of the source. Unless noted, the rule behind the calls is not given here.
# Key:
# [1] = compounds altering circadian rhythm period length – cell-based, LOPAC library, luminescence reporter (AID 2774); settings: circadian reporter cells, at 7 µM, actives lie on both sides;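 note: values are relative to mean of DMSO wells on each plate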
# [2] = tested on: Hepatitis C virus NS3 helicase; test: blockers of NS3h binding to ssDNA – biochemical, fluorescence polarization, LOPAC1280 library, primary screen (AID 687035; in the data active = inhibition above about 37%); settings: Purified HCV NS3 helicase, Cy5-dT15 ssDNA binding fluorescence polarization; stronger effect = higher value; concentration not given here
# [3] = compounds altering Cy5-DNA-NS3h complex signal – biochemical, LOPAC1280, artefact control for HCV NS3 helicase inhibitor project (AID 687037); settings: Cy5-DNA-NS3h complex fluorescence interference counterscreen
# [4] = viability loss with induced miR-34 in A549 – imaging, A549 dox-inducible miR-34, nuclei and caspase counts, primary screen (AID 1347080;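 active = compounds whose cell count with miR-34 switched on is under 0.7 times the count with it off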); settings: A549 miR-34 inducible, Hoechst nuclei count, 48 h
# [5] = blockers of cellular phospholipid synthesis – cell-based, LOPAC library, screen 4, primary screen (AID 1347384); settings: animal cells, phospholipid biosynthesis inhibition screen; at 10 µM
# [6] = galactose survival enhancers in mitochondrial complex I cybrids – cell-based, galactose medium, ATP luminescence, primary screen (AID 1645843;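 active = z-score of at least 1.8 in each of two replicates, scored against plate mean and spread of sample wells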;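 note: positive z means more ATP and so rescue of galactose-driven cybrid death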); settings: complex I mutant cybrid cells, 72 h, stronger effect = higher value
# [7] = stronger effect = lower value, cell number ratio, induced over uninduced
# [8] = measured here: relative caspase fold change +Dox/-Dox
# [9] = measured here: total cells with miR-34 induction, stronger effect = lower value
# [10] = measured here: total cells without miR-34 induction
SMILES,period change [1],inhibition [2],fluorescence ratio (interference) [3],"fold change [4, 7]","fold change [4, 8]","cell count [4, 9]","cell count [4, 10]",outcome [5],z-score [6]
COc1cc(C(O)C(=O)O)ccc1O (configuration not stated),0.03 h (inactive),-2% (inactive),1 (inactive),0.986 (inactive),1.43,10600,10700,inactive,-0.02 (inactive)
COC(=O)C(N)Cc1ccc(Cl)cc1 (configuration not stated),-0.02 h (inactive),1% (inactive),1 (inactive),0.984 (inactive),1.85,9580,9740,inactive,0.46 (inactive)
c1cnc2c(c1)ccc1cccnc12,0.09 h (inactive),-3% (inactive),1 (inactive),0.996 (inactive),2.62,2190,2200,inactive,-1.21 (inactive)
O=c1[nH]c2cc(Cl)ccc2c(O)c1-c1ccc(Oc2ccccc2)cc1,-0.015 h (inactive),-2% (inactive),1 (inactive),1.06 (inactive),0.974,10400,9850,inactive,0.965 (inactive)
Cc1ccccc1/C=C/C1=NCCN1,-0.13 h (inactive),-5% (inactive),1 (inactive),1.01 (inactive),0.996,7710,7640,inactive,-1.06 (inactive)
N[C@@H](CCC(=O)N[C@H](CSN=O)C(=O)NCC(=O)O)C(=O)O,0.1 h (inactive),-3% (inactive),1 (inactive),1.04 (inactive),1.18,10800,10400,inactive,0.335 (inactive)
OCC1O[C@H](O)C(Cl)C(O)C1O (some centres not stated),0.3 h (inactive),-1% (inactive),1 (inactive),0.973 (inactive),1.54,9780,10100,inactive,-0.395 (inactive)
O=C(O)CCCC[C@@H]1CCSS1,0.11 h (inactive),0% (inactive),1 (inactive),0.958 (inactive),0.931,9120,9520,inactive,0.53 (inactive)
CC1C(=O)N(C)C(=O)c2nc[nH]c21 (configuration not stated),0.13 h (inactive),-3% (inactive),0.9 (inactive),0.928 (inactive),1.21,9940,10700,inactive,0.22 (inactive)
CC(=O)SCC[N+](C)(C)C,0.015 h (inactive),0% (inactive),1 (inactive),1.01 (inactive),2.3,10500,10400,inactive,0.495 (inactive)
N[C@@H](Cc1ccc(F)cc1)C(=O)O,-0.05 h (inactive),-1% (inactive),1 (inactive),1.04 (inactive),0.805,9710,9330,inactive,0.26 (inactive)
Nc1ncnc2c1nc(Sc1ccc(Cl)cc1)n2C1OC2COP(=O)(O)O[C@@H]2[C@@H]1O (some centres not stated),-0.015 h (inactive),-8% (inactive),0.9 (inactive),1.01 (inactive),1.25,10500,10500,inactive,1.15 (inactive)
COc1cc2c(CCNC(C)=O)c[nH]c2cc1O,-0.175 h (inactive),-2% (inactive),1 (inactive),0.921 (inactive),1.6,10100,11000,inactive,-0.44 (inactive)
NC1(C(=O)O)CCCCC1,-0.115 h (inactive),-2% (inactive),1 (inactive),0.983 (inactive),2.37,10700,10900,inactive,0.63 (inactive)
Nc1ncnc2c1nc(Br)n2C1OC2COP(=O)(O)O[C@@H]2C1O (some centres not stated),-0.095 h (inactive),-5% (inactive),0.9 (inactive),0.962 (inactive),1.6,8440,8780,inactive,0.735 (inactive)
CC(=O)C(C)=O,-0.125 h (inactive),-3% (inactive),1 (inactive),1.06 (inactive),0.938,10100,9490,inactive,0.23 (inactive)
CNC(=O)[C@H]1O[C@@H](n2cnc3c(NCc4ccc(N)cc4)ncnc32)C(O)[C@H]1O (some centres not stated),-0.095 h (inactive),-2% (inactive),1 (inactive),1 (inactive),1.7,9670,9680,inactive,0.09 (inactive)
CSc1nc(N)c2ncn([C@@H]3O[C@H](COP(=O)(O)OP(=O)(O)OP(=O)(O)O)[C@H](O)C3O)c2n1 (some centres not stated),-0.07 h (inactive),41% (active),1 (inactive),0.981 (inactive),2.88,9690,9880,inactive,1.04 (inactive)
OC[C@H]1O[C@@H](n2cnc3c(NC4CCCC4)ncnc32)C(O)[C@H]1O (some centres not stated),-0.095 h (inactive),-5% (inactive),1 (inactive),0.956 (inactive),1.31,9220,9650,inactive,1.05 (inactive)
Oc1ccccc1O,-0.735 h (inactive),-1% (inactive),1 (inactive),1.03 (inactive),1.8,7780,7580,inactive,-1.42 (inactive)
CNc1cc(NS(=O)(=O)c2ccc(N)cc2)nc(NC)n1,-0.065 h (inactive),-3% (inactive),1 (inactive),1.09 (inactive),0.965,9150,8390,inactive,0.695 (inactive)
C=CC[C@H](N)C(=O)O,-0.185 h (inactive),-3% (inactive),1 (inactive),0.944 (inactive),0.719,9830,10400,inactive,0.62 (inactive)
CN(C)C(N)=NCCC[C@H](N)C(=O)O,-0.14 h (inactive),-2% (inactive),1 (inactive),0.963 (inactive),1.27,9830,10200,inactive,0.265 (inactive)
